# Measurements as given in PubChem BioAssay (Tox21).
# Values without a mark were called inactive. Results filed as inconclusive are left out. The source made the active and inactive calls. Unless noted, the call rests on the fitted dose curve; in most records, active means well fitted curve in the direction sought with a large enough effect in the repeat runs; inconclusive means weak or mixed curves; inactive means no such curve, though single readings can be large; an effect the other way counts as inactive or inconclusive.
# What was measured:
# [1] = Caspase-3/7 induction in CHO-K1 cells by small molecules, qHTS cell viability counter screen (AID 1346979); further: nearly all actives have a fitted effect of over 35% in size; further: potency means the concentration at half of the fitted maximal effect
# Procedure, shortened: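 To flag cytotoxic compounds, treated CHO-K1 wild-type cells were given CellTiter-Fluor at 16hr and read fluorescently after 1hr at 37C; the caspase-3/7 luminescence was measured in these same wells.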
# [2] = Caspase-3/7 induction in CHO-K1 cells by small molecules, qHTS assay (AID 1346980); further: nearly all actives have a fitted effect of over 15% in size; further: potency means the concentration at half of the fitted maximal effect; on caspase-3/7 activation: on the % scale 0 is the no-effect control and ±100 the full control effect
# Procedure, shortened: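 Wild-type CHO-K1 cells exposed to compounds for 17hr at 37 C, 5% CO2. Caspase-3/7 activity then measured by Caspase-Glo 3/7 luminescence after 30min at room temperature.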
# [3] = Caspase-3/7 induction in HepG2 cells by small molecules, qHTS cell viability counter screen (AID 1346981); further: nearly all actives have a fitted effect of over 30% in size; further: potency means the concentration at half of the fitted maximal effect
# Procedure, shortened: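 Wild-type HepG2 cells, 2,000/well, settled 5 hr at 37 C, 5% CO2 before compound addition. Viability read by CellTiter-Fluor fluorescence, reagent added after 16 hr compound exposure, then 1 hr at 37C, in the same wells as the caspase read.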
# [4] = molecular target: Acetylcholinesterase (Homo sapiens) (UniProt P22303); experiment: Acetylcholinesterase (AChE) small molecule antagonists: colormetric cell-based qHTS assay (AID 1347395; calls by dose curve; further: on the % scale 0 is the no-effect control and ±100 the full control effect; nearly all actives have a fitted effect of over 30% in size)
# Procedure, shortened: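 Neuroblastoma line SH-SY5Y supplied the enzyme; cells were preincubated with compound for 30 min at 37 C and 5% CO2. Acetylthiocholine with DTNB was then added for 90 min at 37 C, and thiocholine was measured by colour.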
# [5] = molecular target: Acetylcholinesterase (Homo sapiens) (UniProt P22303); experiment: Acetylcholinesterase (AChE) small molecule antagonists: enzyme-based qHTS assay (AID 1347397; calls by dose curve; further: nearly all actives have a fitted effect of over 55% in size; further: potency means the concentration at half of the fitted maximal effect; on activity change, negative = inhibition: on the % scale 0 is the no-effect control and ±100 the full control effect); details: Potency: AChE enzyme activity inhibition
# Procedure, shortened: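 Recombinant human AChE (50 mU/mL) preincubated with compound 30 min at room temperature; acetylthiocholine plus DTNB then added, and thiocholine formation read colorimetrically after 10 min at room temperature. DMSO served as vehicle control.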
# [6] = molecular target: Acetylcholinesterase (Homo sapiens) (UniProt P22303); experiment: Acetylcholinesterase (AChE) small molecule antagonists: fluorescence cell-based qHTS assay (AID 1347398; calls by dose curve; further: nearly all actives have a fitted effect of over 50% in size; further: potency means the concentration at half of the fitted maximal effect; on activity change, negative = inhibition: on the % scale 0 is the no-effect control and ±100 the full control effect); details: Potency: AChE activity
# Procedure, shortened: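 SH-SY5Y cells (2000/well), attached overnight, incubated with compound 30 min at 37 C. Acetylthiocholine plus Thiolite Green then added for 40 min at room temperature. Thiocholine fluorescence (Ex/Em 490/520 nm) reports cellular AChE activity.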
# [7] = molecular target: Acetylcholinesterase (Homo sapiens) (UniProt P22303); experiment: Acetylcholinesterase (AChE) small molecule antagonists: enzyme-based qHTS assay with human liver microsomes (AID 1347399; calls by dose curve; further: on the % scale 0 is the no-effect control and ±100 the full control effect; nearly all actives have a fitted effect of over 60% in size); details: Potency: qHTS inhibition
# Procedure, shortened: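 Recombinant human AChE (50 mU/mL in the enzyme mix) and human liver microsomes (0.25 mg/mL final) were preincubated with compound and NADPH (0.25 mg/mL final) for 30 min at 37 C. Acetylthiocholine/DTNB was then added; thiocholine was read colorimetrically after 10 min at room temperature.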
# [8] = molecular target: Cytochrome P450 2D6 (Homo sapiens) (UniProt P10635); experiment: Cytochrome P450 Family 2 Subfamily D Member 6 (CYP2D6) small molecule antagonists: luciferase reporter qHTS assay (AID 1671196); further: potency means the concentration at half of the fitted maximal effect; nearly all actives have a fitted effect of over 50% in size
# Procedure, shortened: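 Cell-free P450-Glo system: CYP2D6 with proluciferin substrate was pre-incubated with compound for 10 min, then reacted with NADPH regeneration for 1 h at room temperature. Luciferin product was detected after 20 min, and data were reported as relative luminescence units.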
# [9] = molecular target: Cytochrome P450 2C19 (Homo sapiens) (UniProt P33261); experiment: Cytochrome P450 Family 2 Subfamily C Member 19 (CYP2C19) small molecule antagonists: luciferase reporter qHTS assay (AID 1671197); further: potency means the concentration at half of the fitted maximal effect; nearly all actives have a fitted effect of over 65% in size
# Procedure, shortened: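 CYP2C19 P450-Glo, 1536-well qHTS. Cpd + enzyme/proluciferin substrate 10 min RT; + NADPH regen, 37C 1 h; stop with luciferin detection reagent, 20 min RT, luminescence (RLU). Pos ctrl ketoconazole.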
# [10] = molecular target: Cytochrome P450 2C9 (Homo sapiens) (UniProt P11712); experiment: Cytochrome P450 Family 2 Subfamily C Member 9 (CYP2C9) small molecule antagonists: luciferase reporter qHTS assay (AID 1671198); further: potency means the concentration at half of the fitted maximal effect; nearly all actives have a fitted effect of over 50% in size
# Procedure, shortened: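 P450-Glo proluciferin substrate with CYP2C9 enzyme; 10 min RT preincubation, then NADPH regeneration 1 h at 37C; luciferin detection reagent 20 min RT, luminescence in relative luminescence units.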
# [11] = molecular target: Cytochrome P450 1A2 (Homo sapiens) (UniProt P05177); experiment: Cytochrome P450 Family 1 Subfamily A Member 2 (CYP1A2) small molecule antagonists: luciferase reporter qHTS assay (AID 1671199); further: nearly all actives have a fitted effect of over 50% in size; further: potency means the concentration at half of the fitted maximal effect; on activity change, negative = inhibition: series mostly up to about 120 µM; on the % scale 0 is the no-effect control and ±100 the full control effect
# Procedure, shortened: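 P450-Glo CYP1A2 enzyme–proluciferin substrate mix with compound 10 min at room temperature, then NADPH regeneration 1 h at room temperature. Luciferin detection reagent added, luminescence read after 20 min; furafylline positive control.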
# [12] = molecular target: Voltage-gated inwardly rectifying potassium channel KCNH2 (Homo sapiens) (UniProt Q12809); experiment: Human Ether-a-go-go-Related Gene (hERG) channel small molecule antagonists: fluorescence cell-based qHTS assay (AID 1671200); further: nearly all actives have a fitted effect of over 50% in size; further: potency means the concentration at half of the fitted maximal effect
# Procedure, shortened: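 Measured: Tl+ flux via fluorescence (480/540 nm) in hERG-expressing U2OS cells after 1 h dye loading at room temperature.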
# [13] = molecular target: Cytochrome P450 3A4 (Homo sapiens) (UniProt P08684); experiment: Cytochrome P450 Family 3 Subfamily A Member 4 (CYP3A4) small molecule antagonists: luciferase reporter qHTS assay (AID 1671201); further: nearly all actives have a fitted effect of over 50% in size; further: potency means the concentration at half of the fitted maximal effect
# Procedure, shortened: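 Setup: enzyme-substrate mix, compound pin transfer, 10 min RT. Reaction: NADPH regeneration solution, 1 h RT. Readout: detection reagent stops turnover, luminescence measured after 20 min, expressed in relative luminescence units.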
# [14] = molecular target: Nuclear receptor subfamily 1 group I member 2 (Homo sapiens) (UniProt O75469); experiment: Human pregnane X receptor (PXR) small molecule agonists, qHTS assay (AID 1346982); further: potency means the concentration at half of the fitted maximal effect; nearly all actives have a fitted effect of over 35% in size
# Procedure, shortened: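 PXR-Luc HepG2 reporter cells (CYP3A4-driven luciferase) in 5% charcoal-stripped FBS medium, plated 5 h before compound addition, then treated 24 h at 37C. Luciferase read by ONE-Glo luminescence after 30 min at room temperature.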
# Sequence of Cytochrome P450 3A4 (Homo sapiens) (P08684 whole entry, looked up): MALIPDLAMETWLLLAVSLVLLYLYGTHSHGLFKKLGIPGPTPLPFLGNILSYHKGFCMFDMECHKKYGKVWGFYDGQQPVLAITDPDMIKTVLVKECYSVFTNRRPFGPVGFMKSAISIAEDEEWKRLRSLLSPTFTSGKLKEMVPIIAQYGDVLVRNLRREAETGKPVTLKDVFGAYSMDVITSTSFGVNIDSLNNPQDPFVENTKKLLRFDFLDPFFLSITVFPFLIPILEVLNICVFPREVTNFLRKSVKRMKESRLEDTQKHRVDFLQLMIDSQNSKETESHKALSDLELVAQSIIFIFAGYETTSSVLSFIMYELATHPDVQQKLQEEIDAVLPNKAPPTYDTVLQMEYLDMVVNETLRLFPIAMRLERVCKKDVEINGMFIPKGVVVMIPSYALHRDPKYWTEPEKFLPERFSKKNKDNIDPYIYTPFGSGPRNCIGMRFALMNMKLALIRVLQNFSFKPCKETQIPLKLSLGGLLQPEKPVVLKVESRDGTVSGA
# Sequence of Voltage-gated inwardly rectifying potassium channel KCNH2 (Homo sapiens) (Q12809 whole entry, looked up): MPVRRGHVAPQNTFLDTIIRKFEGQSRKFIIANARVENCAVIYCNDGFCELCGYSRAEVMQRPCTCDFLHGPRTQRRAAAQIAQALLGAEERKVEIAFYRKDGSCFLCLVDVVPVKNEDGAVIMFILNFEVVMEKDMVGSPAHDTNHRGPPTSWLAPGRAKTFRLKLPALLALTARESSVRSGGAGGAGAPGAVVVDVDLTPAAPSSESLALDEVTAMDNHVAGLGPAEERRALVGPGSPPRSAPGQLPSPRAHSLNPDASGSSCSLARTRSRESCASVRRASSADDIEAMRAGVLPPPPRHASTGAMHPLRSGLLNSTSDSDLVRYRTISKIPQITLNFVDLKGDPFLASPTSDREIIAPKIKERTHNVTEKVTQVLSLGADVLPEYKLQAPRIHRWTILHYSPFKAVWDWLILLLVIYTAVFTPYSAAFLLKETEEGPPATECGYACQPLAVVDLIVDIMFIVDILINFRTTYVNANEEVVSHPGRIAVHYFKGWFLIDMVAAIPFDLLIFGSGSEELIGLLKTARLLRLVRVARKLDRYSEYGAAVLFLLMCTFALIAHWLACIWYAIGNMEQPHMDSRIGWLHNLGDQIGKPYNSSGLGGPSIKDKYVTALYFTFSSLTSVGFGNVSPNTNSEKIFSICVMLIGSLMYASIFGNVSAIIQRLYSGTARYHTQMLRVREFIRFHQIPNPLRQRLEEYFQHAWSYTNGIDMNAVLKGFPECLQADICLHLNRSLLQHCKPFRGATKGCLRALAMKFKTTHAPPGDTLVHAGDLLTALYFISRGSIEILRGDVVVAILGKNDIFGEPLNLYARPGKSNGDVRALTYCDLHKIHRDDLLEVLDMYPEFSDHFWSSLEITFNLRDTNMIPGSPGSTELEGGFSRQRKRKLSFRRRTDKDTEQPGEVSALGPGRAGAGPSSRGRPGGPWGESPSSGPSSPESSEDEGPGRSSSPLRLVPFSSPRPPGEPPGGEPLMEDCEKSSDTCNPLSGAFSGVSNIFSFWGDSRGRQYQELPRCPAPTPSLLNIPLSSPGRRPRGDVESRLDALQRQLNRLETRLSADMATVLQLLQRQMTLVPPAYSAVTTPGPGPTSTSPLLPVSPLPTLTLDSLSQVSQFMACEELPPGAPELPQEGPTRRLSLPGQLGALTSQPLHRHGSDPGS
# Sequence of Cytochrome P450 1A2 (Homo sapiens) (P05177 whole entry, looked up): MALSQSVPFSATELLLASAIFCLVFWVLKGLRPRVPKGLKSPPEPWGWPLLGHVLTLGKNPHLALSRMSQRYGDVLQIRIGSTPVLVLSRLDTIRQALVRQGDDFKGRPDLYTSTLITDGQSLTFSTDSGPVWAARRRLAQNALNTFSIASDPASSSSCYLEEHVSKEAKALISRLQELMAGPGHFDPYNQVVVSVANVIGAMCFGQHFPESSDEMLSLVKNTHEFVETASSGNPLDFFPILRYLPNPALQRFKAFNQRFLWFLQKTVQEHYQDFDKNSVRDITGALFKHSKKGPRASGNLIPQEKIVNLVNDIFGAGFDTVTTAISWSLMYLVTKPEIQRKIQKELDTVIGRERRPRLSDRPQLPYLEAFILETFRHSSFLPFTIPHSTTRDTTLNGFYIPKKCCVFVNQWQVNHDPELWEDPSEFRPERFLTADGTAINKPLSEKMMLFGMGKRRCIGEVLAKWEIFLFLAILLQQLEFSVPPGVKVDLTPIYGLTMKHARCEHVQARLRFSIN
# Sequence of Nuclear receptor subfamily 1 group I member 2 (Homo sapiens) (O75469 whole entry, looked up): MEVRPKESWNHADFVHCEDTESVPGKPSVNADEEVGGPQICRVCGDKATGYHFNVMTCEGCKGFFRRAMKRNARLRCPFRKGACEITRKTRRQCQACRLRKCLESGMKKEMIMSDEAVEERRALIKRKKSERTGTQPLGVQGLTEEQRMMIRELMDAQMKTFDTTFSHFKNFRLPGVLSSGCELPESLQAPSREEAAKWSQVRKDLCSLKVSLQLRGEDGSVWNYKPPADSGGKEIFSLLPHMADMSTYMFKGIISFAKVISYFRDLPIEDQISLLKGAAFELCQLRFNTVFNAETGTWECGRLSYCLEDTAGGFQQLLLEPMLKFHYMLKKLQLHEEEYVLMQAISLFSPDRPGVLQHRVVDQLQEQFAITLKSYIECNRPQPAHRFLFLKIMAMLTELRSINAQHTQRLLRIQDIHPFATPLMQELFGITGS
# Sequence of Cytochrome P450 2C19 (Homo sapiens) (P33261 whole entry, looked up): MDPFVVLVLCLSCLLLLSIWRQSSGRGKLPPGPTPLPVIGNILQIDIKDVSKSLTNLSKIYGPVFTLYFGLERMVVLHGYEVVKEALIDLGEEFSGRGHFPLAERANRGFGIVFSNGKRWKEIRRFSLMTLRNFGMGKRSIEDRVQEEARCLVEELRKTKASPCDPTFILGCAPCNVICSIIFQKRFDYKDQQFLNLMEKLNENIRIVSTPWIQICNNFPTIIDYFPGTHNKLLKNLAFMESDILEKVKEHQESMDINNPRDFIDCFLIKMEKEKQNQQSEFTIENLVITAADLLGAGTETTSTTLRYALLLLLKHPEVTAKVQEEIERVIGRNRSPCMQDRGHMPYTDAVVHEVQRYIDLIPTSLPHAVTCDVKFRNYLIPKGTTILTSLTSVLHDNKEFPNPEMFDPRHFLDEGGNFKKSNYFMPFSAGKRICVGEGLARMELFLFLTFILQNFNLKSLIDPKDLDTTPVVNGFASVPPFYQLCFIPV
# Sequence of Acetylcholinesterase (Homo sapiens) (P22303 whole entry, looked up): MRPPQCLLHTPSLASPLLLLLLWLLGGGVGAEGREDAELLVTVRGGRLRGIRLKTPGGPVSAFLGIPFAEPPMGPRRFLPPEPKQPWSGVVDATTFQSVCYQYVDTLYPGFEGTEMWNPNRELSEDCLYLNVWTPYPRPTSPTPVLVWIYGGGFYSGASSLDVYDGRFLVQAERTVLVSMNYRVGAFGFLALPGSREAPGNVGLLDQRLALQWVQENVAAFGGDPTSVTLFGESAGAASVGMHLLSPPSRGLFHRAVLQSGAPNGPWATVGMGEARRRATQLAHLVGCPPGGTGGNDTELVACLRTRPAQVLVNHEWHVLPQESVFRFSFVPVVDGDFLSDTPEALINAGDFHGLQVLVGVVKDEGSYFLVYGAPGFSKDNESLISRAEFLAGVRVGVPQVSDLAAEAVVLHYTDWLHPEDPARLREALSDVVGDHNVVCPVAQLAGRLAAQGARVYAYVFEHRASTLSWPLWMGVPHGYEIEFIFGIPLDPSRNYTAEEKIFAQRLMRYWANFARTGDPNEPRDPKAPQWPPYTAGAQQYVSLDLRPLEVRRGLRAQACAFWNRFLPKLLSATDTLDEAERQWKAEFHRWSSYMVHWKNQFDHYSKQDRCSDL
# Sequence of Cytochrome P450 2C9 (Homo sapiens) (P11712 whole entry, looked up): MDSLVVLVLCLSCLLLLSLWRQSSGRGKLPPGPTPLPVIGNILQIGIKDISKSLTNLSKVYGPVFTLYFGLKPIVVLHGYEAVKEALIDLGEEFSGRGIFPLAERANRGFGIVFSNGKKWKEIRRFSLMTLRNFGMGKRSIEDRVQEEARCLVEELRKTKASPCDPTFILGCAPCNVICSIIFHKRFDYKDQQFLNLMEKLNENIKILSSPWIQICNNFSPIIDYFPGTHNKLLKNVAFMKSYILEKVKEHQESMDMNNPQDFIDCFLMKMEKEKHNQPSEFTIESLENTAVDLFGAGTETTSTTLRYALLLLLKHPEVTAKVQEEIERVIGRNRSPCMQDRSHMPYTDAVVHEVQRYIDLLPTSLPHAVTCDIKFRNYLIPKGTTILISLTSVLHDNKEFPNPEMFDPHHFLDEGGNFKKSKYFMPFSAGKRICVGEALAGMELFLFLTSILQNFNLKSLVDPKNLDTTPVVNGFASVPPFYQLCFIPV
# Sequence of Cytochrome P450 2D6 (Homo sapiens) (P10635 whole entry, looked up): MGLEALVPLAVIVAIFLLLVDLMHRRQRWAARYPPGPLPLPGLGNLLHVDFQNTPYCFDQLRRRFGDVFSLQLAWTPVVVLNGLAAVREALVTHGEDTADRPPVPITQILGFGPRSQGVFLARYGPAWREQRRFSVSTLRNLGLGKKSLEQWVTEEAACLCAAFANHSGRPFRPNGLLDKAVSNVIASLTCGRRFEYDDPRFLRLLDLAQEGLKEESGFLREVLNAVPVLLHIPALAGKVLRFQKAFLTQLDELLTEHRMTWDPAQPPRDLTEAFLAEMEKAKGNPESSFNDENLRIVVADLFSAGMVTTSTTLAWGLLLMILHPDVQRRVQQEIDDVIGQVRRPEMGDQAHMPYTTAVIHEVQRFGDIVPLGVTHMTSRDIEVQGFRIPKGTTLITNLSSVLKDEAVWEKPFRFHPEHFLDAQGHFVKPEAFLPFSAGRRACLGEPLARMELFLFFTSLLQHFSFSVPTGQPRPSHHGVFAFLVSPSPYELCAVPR
smiles,measurement,setting,value
[Cl][Sn]([c]1ccccc1)([c]1ccccc1)[c]1ccccc1,Potency,[1],0.326 µM (active)
same,Potency,[2],0.326 µM (active)
same,Potency,[3],5.8 µM (active)
same,"activity, negative = inhibition",[4],1.75% [at 23.6 µM]
same,"activity change, negative = inhibition",[5],0% [at 23.6 µM]
same,"activity change, negative = inhibition",[6],12.9% [at 23.8 µM]
same,"activity change, negative = inhibition",[7],0.0872% [at 23.6 µM]
same,Potency,[8],0.952 µM (active)
same,Potency,[9],6.74 µM (active)
same,Potency,[10],3.79 µM (active)
same,"activity change, negative = inhibition",[11],-2.03% [at 23.6 µM]
same,Potency,[12],2.08 µM (active)
same,Potency,[13],7.56 µM (active)
CN(C)C(=S)[S-].CN(C)C(=S)[S-].[Cu+2],Potency,[1],1.67 µM (active)
same,caspase-3/7 activation,[2],-5.91% [at 19 µM]
same,Potency,[3],7.45 µM (active)
same,"activity change, negative = inhibition",[12],-11.4% [at 15.8 µM]
CC(C)(c1ccc(O)c(-c2ccccc2)c1)c1ccc(O)c(-c2ccccc2)c1,Potency,[1],43.3 µM (active)
same,Potency,[3],61.1 µM (active)
same,Potency,[14],24.3 µM (active)
same,Potency,[4],inactive
same,Potency,[5],17.8 µM (active)
same,Potency,[6],inactive
same,Potency,[7],inactive
same,Potency,[8],63.3 µM (active)
same,Potency,[9],17.8 µM (active)
same,Potency,[10],3.17 µM (active)
same,Potency,[11],35.6 µM (active)
same,Potency,[12],inactive
same,Potency,[13],5.03 µM (active)
CCOCCOC(C)=O,Potency,[1],inactive
same,Potency,[2],inactive
same,Potency,[3],inactive
same,Potency,[5],inactive
same,Potency,[7],inactive
same,Potency,[8],71 µM (active)
same,Potency,[9],79.6 µM (active)
same,Potency,[11],43.5 µM (active)
same,Potency,[12],inactive
same,Potency,[13],inactive
Oc1ccc(C2(c3ccc(O)cc3)CCCCC2)cc1,Potency,[1],57.9 µM (active)
same,Potency,[2],inactive
same,Potency,[3],51.6 µM (active)
same,Potency,[14],13 µM (active)
same,Potency,[5],inactive
same,Potency,[6],inactive
same,Potency,[7],inactive
same,Potency,[9],37.8 µM (active)
same,Potency,[10],33.7 µM (active)
CCCCN(CCCC)C(=S)[S-].CCCCN(CCCC)C(=S)[S-].[Zn+2],Potency,[1],21.7 µM (active)
same,Potency,[2],inactive
same,Potency,[4],inactive
same,Potency,[5],inactive
same,Potency,[6],inactive
same,Potency,[7],inactive
same,Potency,[9],79.6 µM (active)
same,Potency,[12],inactive
same,Potency,[13],28.3 µM (active)
O=C(O)c1cc[c]([Hg][Cl])cc1,Potency,[1],24.3 µM (active)
same,Potency,[14],21.7 µM (active)
same,Potency,[5],inactive
same,Potency,[6],71 µM (active)
same,Potency,[7],inactive
same,Potency,[8],12.6 µM (active)
same,Potency,[9],7.1 µM (active)
same,Potency,[10],4.48 µM (active)
same,Potency,[11],17.8 µM (active)
same,Potency,[12],inactive
same,Potency,[13],8.94 µM (active)
CC(C)(C)c1cc([N+](=O)[O-])cc(C(C)(C)C)c1O,Potency,[1],7.7 µM (active)
same,Potency,[2],inactive
same,Potency,[14],5.45 µM (active)
same,Potency,[4],inactive
same,Potency,[5],inactive
same,Potency,[6],inactive
same,Potency,[7],inactive
same,Potency,[9],31.7 µM (active)
same,Potency,[10],12.6 µM (active)
same,Potency,[11],31.7 µM (active)
Oc1ccc(C2(c3ccc(O)cc3)c3ccccc3-c3ccccc32)cc1,Potency,[1],68.6 µM (active)
same,Potency,[2],inactive
same,Potency,[5],39.9 µM (active)
same,Potency,[6],inactive
same,Potency,[7],inactive
same,Potency,[8],79.6 µM (active)
same,Potency,[9],25.2 µM (active)
same,Potency,[10],20 µM (active)
same,Potency,[11],79.6 µM (active)
same,Potency,[12],inactive
same,Potency,[13],17.8 µM (active)
CCCOCC(=Nc1ccc(Cl)cc1C(F)(F)F)n1ccnc1,Potency,[1],48.5 µM (active)
same,Potency,[2],inactive
same,Potency,[14],24.3 µM (active)
same,Potency,[4],inactive
same,Potency,[5],inactive
same,Potency,[6],inactive
same,Potency,[7],inactive
same,Potency,[8],35.6 µM (active)
same,Potency,[9],0.71 µM (active)
same,Potency,[10],5.03 µM (active)
same,Potency,[11],8.94 µM (active)
same,Potency,[12],48.9 µM (active)
same,Potency,[13],0.283 µM (active)
